# PubChem BioAssay AID1159580 (chemical genetic matrix, 2015)
# Screen size: about 5,500 compounds; about 2,000 (36%) were called active. Not shown: some 18% with an inconclusive outcome. Some of the results follow. Unmarked numbers belong to inactive results. Rule as the data show it: active = normalized growth mostly below about 0.91 (no sharp cut-off); inconclusive = no clear call, values can overlap the other calls; inactive = mostly above about 0.92.
# Assay: chemical genetic growth profiling, strain panel (AID 1159580);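 also: tested at 20 µM; growth read once vehicle control cultures reached saturation at 30 °C; 1 = growth at the plate median or of vehicle wells; lower values mean less growth of the strain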
# Settings: S. cerevisiae deletion strains, growth OD
smiles,measurement,setting,value
COc1c2c(c(CC=C(C)C)c3oc(=O)c(-c4ccc(O)cc4)c(O)c13)OC(C)(C)C=C2,normalized growth,"locus YAL013W, strain DEP1, stronger effect = lower value",0.307 (active)
same,normalized growth,"locus YAL021C, strain ccr4, stronger effect = lower value",0.989
same,normalized growth,"locus YAL026C, strain drs2, stronger effect = lower value",0.87 (active)
same,normalized growth,"locus YAL030W, strain snc1, stronger effect = lower value",0.916 (active)
same,normalized growth,"locus YBL061C, strain skt5, stronger effect = lower value",0.846 (active)
same,normalized growth,"locus YBR009C, strain hhf1, stronger effect = lower value",0.656 (active)
same,normalized growth,"locus YBR021W, strain FUR4, stronger effect = lower value",0.849
same,normalized growth,"locus YBR023C, strain chs3, stronger effect = lower value",0.854 (active)
same,normalized growth,"locus YBR171W, strain sec66, stronger effect = lower value",0.989
same,normalized growth,"locus YBR229C, strain ROT2, stronger effect = lower value",0.997
same,normalized growth,"locus YBR231C, strain swc5, stronger effect = lower value",0.857 (active)
same,normalized growth,"locus YBR279W, strain paf1, stronger effect = lower value",0.972
same,normalized growth,"locus YCL011C, strain gbp2, stronger effect = lower value",0.759 (active)
same,normalized growth,"locus YCL016C, strain dcc1, stronger effect = lower value",0.938
same,normalized growth,"locus YCL029C, strain bik1, stronger effect = lower value",0.677 (active)
same,normalized growth,"locus YCL061C, strain MRC1, stronger effect = lower value",0.816 (active)
same,normalized growth,"locus YCL069W, strain vba3, stronger effect = lower value",0.812 (active)
same,normalized growth,"locus YCR088W, strain abp1, stronger effect = lower value",0.944
same,normalized growth,"locus YDL005C, strain med2, stronger effect = lower value",0.925
same,normalized growth,"locus YDL035C, strain GPR1, stronger effect = lower value",0.861
same,normalized growth,"locus YDL040C, strain nat1, stronger effect = lower value",0.992
same,normalized growth,"locus YDL074C, strain BRE1, stronger effect = lower value",0.325 (active)
same,normalized growth,"locus YDL101C, strain DUN1, stronger effect = lower value",0.862 (active)
same,normalized growth,"locus YDL185W, strain tfp1, stronger effect = lower value",1.02
same,normalized growth,"locus YDL192W, strain arf1, stronger effect = lower value",0.414 (active)
same,normalized growth,"locus YDR001C, strain nth1, stronger effect = lower value",0.989
same,normalized growth,"locus YDR069C, strain doa4, stronger effect = lower value",1.01
same,normalized growth,"locus YDR101C, strain arx1, stronger effect = lower value",0.775 (active)
same,normalized growth,"locus YDR137W, strain rgp1, stronger effect = lower value",0.819 (active)
same,normalized growth,"locus YDR150W, strain NUM1, stronger effect = lower value",1.01
same,normalized growth,"locus YDR159W, strain sac3, stronger effect = lower value",0.383 (active)
same,normalized growth,"locus YDR162C, strain NBP2, stronger effect = lower value",0.642 (active)
same,normalized growth,"locus YDR195W, strain ref2",0.459 (active)
same,normalized growth,"locus YDR297W, strain sur2, stronger effect = lower value",0.847 (active)
same,normalized growth,"locus YDR318W, strain mcm21, stronger effect = lower value",0.681 (active)
same,normalized growth,"locus YDR334W, strain swr1, stronger effect = lower value",0.99
same,normalized growth,"locus YDR335W, strain msn5, stronger effect = lower value",0.851 (active)
same,normalized growth,"locus YDR388W, stronger effect = lower value",0.912 (active)
same,normalized growth,"locus YDR392W, strain spt3, stronger effect = lower value",0.103 (active)
same,normalized growth,"locus YDR502C, strain sam2, stronger effect = lower value",0.768 (active)
same,normalized growth,"locus YEL003W, strain gim4, stronger effect = lower value",0.766 (active)
same,normalized growth,"locus YEL037C, strain rad23, stronger effect = lower value",0.992
same,normalized growth,"locus YEL061C, strain CIN8 (second series), stronger effect = lower value",0.765 (active)
same,normalized growth,"locus YER015W, strain faa2, stronger effect = lower value",0.845 (active)
same,normalized growth,"locus YER016W, strain bim1, stronger effect = lower value",0.969
same,normalized growth,"locus YER110C, stronger effect = lower value",0.938
same,normalized growth,"locus YER111C, strain swi4, stronger effect = lower value",0.518 (active)
same,normalized growth,"locus YER155C, strain BEM2 (second series), stronger effect = lower value",0.536 (active)
same,normalized growth,"locus YER155C, strain BEM2, stronger effect = lower value",0.277 (active)
same,normalized growth,"locus YER167W, strain BCK2, stronger effect = lower value",0.806 (active)
same,normalized growth,"locus YFR010W, strain ubp6, stronger effect = lower value",0.977
same,normalized growth,"locus YGL078C, strain dbp3, stronger effect = lower value",0.98
same,normalized growth,"locus YGL086W, strain mad1, stronger effect = lower value",0.683 (active)
same,normalized growth,"locus YGL167C, strain pmr1, stronger effect = lower value",0.976
same,normalized growth,"locus YGL173C, strain kem1, stronger effect = lower value",0.9 (active)
same,normalized growth,"locus YGL227W, strain vid30, stronger effect = lower value",0.765 (active)
same,normalized growth,"locus YGL240W, strain doc1, stronger effect = lower value",0.903
same,normalized growth,"locus YGL248W, strain PDE1, stronger effect = lower value",0.763 (active)
same,normalized growth,"locus YGL253W, strain hxk2, stronger effect = lower value",0.838 (active)
same,normalized growth,"locus YGR078C, strain PAC10, stronger effect = lower value",0.633 (active)
same,normalized growth,"locus YGR135W, strain pre9, stronger effect = lower value",0.907
same,normalized growth,"locus YGR229C, strain SMI1, stronger effect = lower value",0.409 (active)
same,normalized growth,"locus YGR252W, strain gcn5, stronger effect = lower value",0.696 (active)
same,normalized growth,"locus YHR013C, strain ard1, stronger effect = lower value",1.03
same,normalized growth,"locus YHR027C, strain rpn1, stronger effect = lower value",0.942
same,normalized growth,"locus YHR079C, strain IRE1 (second series), stronger effect = lower value",0.868 (active)
same,normalized growth,"locus YHR094C, strain hxt1, stronger effect = lower value",0.832 (active)
same,normalized growth,"locus YHR129C, strain ARP1, stronger effect = lower value",0.61 (active)
same,normalized growth,"locus YHR142W, strain chs7, stronger effect = lower value",0.512 (active)
same,normalized growth,"locus YHR200W, strain rpn10, stronger effect = lower value",0.889 (active)
same,normalized growth,"locus YIL066C, strain RNR3, stronger effect = lower value",0.708 (active)
same,normalized growth,"locus YIL073C, strain SPO22, stronger effect = lower value",0.963
same,normalized growth,"locus YIL125W, strain kgd1, stronger effect = lower value",0.911 (active)
same,normalized growth,"locus YIR030C, strain dcg1, stronger effect = lower value",0.773 (active)
same,normalized growth,"locus YJL092W, strain hpr5, stronger effect = lower value",0.932
same,normalized growth,"locus YJL095W, strain BCK1 (second series), stronger effect = lower value",0.799 (active)
same,normalized growth,"locus YJL095W, strain BCK1, stronger effect = lower value",0.352 (active)
same,normalized growth,"locus YJL115W, strain asf1, stronger effect = lower value",1.02
same,normalized growth,"locus YJL129C, strain trk1, stronger effect = lower value",0.648 (active)
same,normalized growth,"locus YJL134W, strain LCB3, stronger effect = lower value",0.977
same,normalized growth,"locus YJL154C, strain vps35, stronger effect = lower value",0.982
same,normalized growth,"locus YJL164C, strain tpk1, stronger effect = lower value",0.747 (active)
same,normalized growth,"locus YJL166W, strain qcr8, stronger effect = lower value",0.679 (active)
same,normalized growth,"locus YJL168C, strain set2, stronger effect = lower value",0.985
same,normalized growth,"locus YJL187C, strain SWE1 (second series), stronger effect = lower value",0.837 (active)
same,normalized growth,"locus YJL187C, strain SWE1, stronger effect = lower value",0.877 (active)
same,normalized growth,"locus YKL009W, strain mrt4, stronger effect = lower value",0.925
same,normalized growth,"locus YKL068W, stronger effect = lower value",0.982
same,normalized growth,"locus YKL085W, strain MDH1 (second series), stronger effect = lower value",0.909 (active)
same,normalized growth,"locus YKL085W, strain MDH1, stronger effect = lower value",0.909 (active)
same,normalized growth,"locus YKL160W, strain elf1, stronger effect = lower value",0.95
same,normalized growth,"locus YKL190W, strain CNB1, stronger effect = lower value",0.851 (active)
same,normalized growth,"locus YKR001C, strain vps1, stronger effect = lower value",0.381 (active)
same,normalized growth,"locus YKR026C, strain gcn3, stronger effect = lower value",0.971
same,normalized growth,"locus YKR091W, strain srl3, stronger effect = lower value",0.991
same,normalized growth,"locus YLL001W, strain dnm1, stronger effect = lower value",0.848 (active)
same,normalized growth,"locus YLL026W, stronger effect = lower value",0.848 (active)
same,normalized growth,"locus YLL041C, strain sdh2, stronger effect = lower value",0.984
same,normalized growth,"locus YLR027C, strain aat2, stronger effect = lower value",0.72 (active)
same,normalized growth,"locus YLR039C, strain RIC1, stronger effect = lower value",0.444 (active)
same,normalized growth,"locus YLR058C, strain SHM2, stronger effect = lower value",0.782 (active)
same,normalized growth,"locus YLR102C, strain apc9, stronger effect = lower value",0.847 (active)
same,normalized growth,"locus YLR221C, strain rsa3, stronger effect = lower value",0.674 (active)
same,normalized growth,"locus YLR258W, strain gsy2, stronger effect = lower value",0.824 (active)
same,normalized growth,"locus YLR262C, strain YPT6 (second series), stronger effect = lower value",0.584 (active)
same,normalized growth,"locus YLR268W, strain sec22, stronger effect = lower value",0.693 (active)
same,normalized growth,"locus YLR320W, strain mms22, stronger effect = lower value",0.65 (active)
same,normalized growth,"locus YLR342W, strain FKS1 (second series), stronger effect = lower value",0.812
same,normalized growth,"locus YLR342W, strain FKS1, stronger effect = lower value",0.907 (active)
same,normalized growth,"locus YLR357W, strain rsc2, stronger effect = lower value",1.01
same,normalized growth,"locus YLR370C, strain arc18, stronger effect = lower value",0.965
same,normalized growth,"locus YLR371W, strain rom2, stronger effect = lower value",0.519 (active)
same,normalized growth,"locus YLR384C, strain iki3, stronger effect = lower value",1
same,normalized growth,"locus YLR418C, strain cdc73, stronger effect = lower value",0.214 (active)
same,normalized growth,"locus YML016C, strain PPZ1, stronger effect = lower value",0.904 (active)
same,normalized growth,"locus YML032C, strain rad52, stronger effect = lower value",0.63 (active)
same,normalized growth,"locus YML120C, strain ndi1, stronger effect = lower value",0.467 (active)
same,normalized growth,"locus YML124C, strain tub3, stronger effect = lower value",0.858 (active)
same,normalized growth,"locus YMR058W, strain fet3, stronger effect = lower value",0.834 (active)
same,normalized growth,"locus YMR078C, strain ctf18, stronger effect = lower value",0.537 (active)
same,normalized growth,"locus YMR125W, strain sto1, stronger effect = lower value",0.866 (active)
same,normalized growth,"locus YMR129W, stronger effect = lower value",0.915 (active)
same,normalized growth,"locus YMR205C, strain PFK2, stronger effect = lower value",0.664 (active)
same,normalized growth,"locus YMR223W, strain ubp8, stronger effect = lower value",0.792 (active)
same,normalized growth,"locus YMR231W, strain pep5, stronger effect = lower value",0.999
same,normalized growth,"locus YMR263W, strain SAP30, stronger effect = lower value",0.866 (active)
same,normalized growth,"locus YMR307W, strain GAS1, stronger effect = lower value",0.48 (active)
same,normalized growth,"locus YNL067W, strain RPL9B, stronger effect = lower value",0.938
same,normalized growth,"locus YNL071W, strain lat1, stronger effect = lower value",0.484 (active)
same,normalized growth,"locus YNL128W, strain TEP1, stronger effect = lower value",0.906
same,normalized growth,"locus YNL209W, strain ssb2, stronger effect = lower value",0.935
same,normalized growth,"locus YNL233W, strain BNI4, stronger effect = lower value",0.635 (active)
same,normalized growth,"locus YNL248C, strain rpa49, stronger effect = lower value",0.973
same,normalized growth,"locus YNL250W, strain rad50, stronger effect = lower value",1.05
same,normalized growth,"locus YNL271C, strain bni1, stronger effect = lower value",0.976
same,normalized growth,"locus YNL298W, strain CLA4, stronger effect = lower value",0.95
same,normalized growth,"locus YNL307C, strain MCK1, stronger effect = lower value",0.24 (active)
same,normalized growth,"locus YNL322C, strain KRE1 (second series), stronger effect = lower value",1.03
same,normalized growth,"locus YNL322C, strain KRE1, stronger effect = lower value",0.88 (active)
same,normalized growth,"locus YNR049C, strain mso1, stronger effect = lower value",0.987
same,normalized growth,"locus YNR052C, strain pop2, stronger effect = lower value",0.546 (active)
same,normalized growth,"locus YOL012C, strain htz1",0.365
same,normalized growth,"locus YOL147C, strain pex11, stronger effect = lower value",0.481 (active)
same,normalized growth,"locus YOR001W, strain rrp6, stronger effect = lower value",0.797 (active)
same,normalized growth,"locus YOR061W, strain CKA2, stronger effect = lower value",0.939
same,normalized growth,"locus YOR069W, strain VPS5, stronger effect = lower value",0.896 (active)
same,normalized growth,"locus YOR070C, strain gyp1, stronger effect = lower value",0.793 (active)
same,normalized growth,"locus YOR080W, strain dia2, stronger effect = lower value",0.946
same,normalized growth,"locus YOR083W, strain WHI5, stronger effect = lower value",0.876 (active)
same,normalized growth,"locus YOR106W, strain vam3, stronger effect = lower value",0.883
same,normalized growth,"locus YOR136W, strain idh2, stronger effect = lower value",0.867 (active)
same,normalized growth,"locus YOR144C, strain elg1, stronger effect = lower value",0.592 (active)
same,normalized growth,"locus YOR184W, strain ser1, stronger effect = lower value",0.217 (active)
same,normalized growth,"locus YOR265W, strain rbl2, stronger effect = lower value",0.919 (active)
same,normalized growth,"locus YOR270C, strain vph1, stronger effect = lower value",0.549 (active)
same,normalized growth,"locus YOR290C, strain snf2, stronger effect = lower value",0.631 (active)
same,normalized growth,"locus YOR316C, strain cot1, stronger effect = lower value",0.924
same,normalized growth,"locus YPL051W, strain arl3, stronger effect = lower value",0.787 (active)
same,normalized growth,"locus YPL078C, strain atp4, stronger effect = lower value",0.802 (active)
same,normalized growth,"locus YPL106C, strain sse1, stronger effect = lower value",0.913
same,normalized growth,"locus YPL240C, strain hsp82, stronger effect = lower value",0.853 (active)
same,normalized growth,"locus YPR119W, strain clb2, stronger effect = lower value",0.735 (active)
same,normalized growth,"locus YPR141C, strain kar3, stronger effect = lower value",0.977
same,normalized growth,"locus YPR163C, strain tif3, stronger effect = lower value",0.463 (active)
same,normalized growth,"locus YPR167C, strain met16, stronger effect = lower value",0.751 (active)
same,normalized growth,"strain wtn01, stronger effect = lower value",0.747 (active)
